Results filed as inconclusive are left out. Where a call stands in place of a potency, no number is given. Active and inactive are the calls of the source. Calls follow the shape of the dose curve; as a rule, active = well fitted inhibition curve with a large enough effect; inconclusive = small, poorly fitted or top-dose-only effect; inactive = flat fitted curve, though single readings scatter.
target: Cruzipain (Trypanosoma cruzi) (UniProt P25779); assay: Inhibitors of Cruzain: Benzimidazole Series - Round 1; conditions: purified cruzain, Z-FR-AMC fluorogenic cleavage; series mostly up to 57.1 µM
Protocol: Cruzain is a cysteine protease from the tropical parasite Trypanosoma cruzi. This assay protocol is for an initial exploratory first round of benzimidazole-based inhibitors. Cruzain was assayed by the use of fluorogenic coumarin-based substrate Z-FR-AMC: proteolytic cleavage releases AMC, whose fluorescence is measured at 360 nm excitation and 450 nm emission. Purified cruzain was supplied by the labs of Prof. James McKerrow and Brian Shoichet, UC San Francisco. This assay had 0.01% Triton X-100 concentration.
See following references for additional details:
Assay Provider: Shoichet, Brian; University of California, San Fancisco
Screening Center PI: Austin, C.P.
Screening Center: NIH Chemical Genomics Center [NCGC]
Buffer: 100 mM Sodium Acetate, pH 5.5, 5 mM DTT, Triton X-100 concentration: 0.01%.
Buffer in columns 3 and 4 as negative control (no enzyme).
Substrate solution: 2 uM final concentration of Z-FR-AMC (catalog number I-1160, Bachem) dispensed throughout the plate.
Enzyme: 1.5 nM Cruzain final concentration in columns 1, 2, 5-48. Column 1 is neutral (100% activity). Column 2 contained titration of covalent inhibitor K11777, starting concentration 1 mM, then 1:2 dilution in duplicate).
Three uL of enzyme or buffer were dispensed to 1536-well Greiner black solid bottom plates. Compounds and controls (23 nL) were transferred via Kalypsys PinTool. The plates were incubated for 15 min at room temperature, and then 1 uL of substrate solution was added to start the reaction. The plates were immediately transferred to and read 4 times every 30 seconds for 2 min on ViewLux High-throughput CCD imager (Perkin-Elmer) using 360 nm excitation and 450 nm emission fluorescence protocol. The fluorescence intensity difference between the third and the first time points (time lapse of 60 seconds) was used to compute reaction progress.

Chain of Cruzipain (Trypanosoma cruzi) (P25779 123-467 limits assumed): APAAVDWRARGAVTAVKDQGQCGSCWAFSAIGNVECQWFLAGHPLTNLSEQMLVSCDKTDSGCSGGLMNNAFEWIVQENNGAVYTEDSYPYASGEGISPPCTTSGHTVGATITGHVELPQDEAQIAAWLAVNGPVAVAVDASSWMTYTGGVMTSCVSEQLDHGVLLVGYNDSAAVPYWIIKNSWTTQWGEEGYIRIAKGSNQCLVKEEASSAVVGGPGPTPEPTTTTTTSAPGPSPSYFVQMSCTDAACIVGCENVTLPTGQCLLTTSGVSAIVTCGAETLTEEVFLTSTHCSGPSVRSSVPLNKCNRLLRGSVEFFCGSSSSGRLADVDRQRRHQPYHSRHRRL

Compound | Potency
CC(C)(C)OC(=O)NCC(=O)NNC(=O)c1nc2ccccc2[nH]1 | inactive
O=C(COc1ccccc1Br)NCCc1nc2ccccc2[nH]1 | 3.63 µM (active)
O=C(NNC(=O)c1nc2ccccc2[nH]1)OCc1ccccc1 | inactive
Cc1ccc(C)c(OCCn2c(CCNC(=O)C3CCCCC3)nc3ccccc32)c1 | 1.62 µM (active)
O=C(NCc1nnc(-c2nc3ccccc3[nH]2)o1)C1CCCCC1 | inactive
CC(C)(C)OC(=O)NCc1nnc(-c2nc3ccccc3[nH]2)o1 | inactive
CC(C)(C)OC(=O)Cc1nnc(-c2nc3ccccc3[nH]2)o1 | inactive
O=C(Cc1nnc(-c2nc3ccccc3[nH]2)o1)Nc1cc(C(F)(F)F)ccc1Cl | inactive
O=C(COc1ccc(F)cc1)NCCc1nc2ccccc2[nH]1 | 4.08 µM (active)
O=C(NCCc1nc2ccccc2n1CCO)C1CCCCC1 | 6.46 µM (active)
Cc1ccc(C)c(OCCn2c(CCNC(=O)COc3ccc(F)cc3)nc3ccccc32)c1 | 9.13 µM (active)

From PubChem BioAssay AID493215 (National Center for Advancing Translational Sciences (NCATS), 2011)
